Reference: ChEMBL document CHEMBL4513216, “Probing the Open Global Health Chemical Diversity Library for Multistage-Active Starting Points for Next-Generation Antimalarials” (ACS Infect Dis, 2020)
Out of some 69,000 compounds screened, about 8,600 (12%) showed an effect of 50% or more. The sample as a whole holds a higher share of strong results than the screen did.

The molecules below were run on Plasmodium berghei (assay: Screen against P. berghei liver stage (PbLuc), transformed with Luciferase, at 10uM). Conditions: tested at 10 uM.
Assay type: functional, HepG2

Structure (SMILES) | INHIBITION
COc1ncccc1CN1C[C@H]2C[C@@H](C(=O)NCC3CC3)N(C)[C@H]2C1 | 29.7%
CC(NC(=O)NCCCc1n[nH]c(N)c1C#N)c1ccc(Cl)cc1 (centres undefined) | 7.08%
CCn1nc(C)c(CCNC(=O)C2CCCN(C(N)=O)C2)c1C (centres undefined) | -8.11%
O=C(c1ccc(-c2cn[nH]c2)nc1)N1CCC(N2CCOCC2)CC1 | 10.1%
COc1cccc(CN2CC(O)CN(C(=O)C3CC3)CC2=O)c1OC (centres undefined) | -1.23%
O=C(NCCCn1cncn1)N1CCCCCC1 | 20.45%
Cc1cc(N2CCN(C3CCSCC3)CC2)n2nc(C)c(C)c2n1 | 51.4%
N#Cc1cccc(N2CC3(CCN(C(=O)NC4CC4)C3)CC2=O)c1 (centres undefined) | 33.4%
Cc1nnc(C2CCN(C(=O)c3ccc4[nH]ccc4c3)CC2)s1 | -5.64%
CO[C@H]1CCN(c2ncc(F)cn2)[C@@H]2CN(Cc3ccco3)C[C@H]12 | 49.1%
CC(=O)N1CCC2(CC1)c1ncc(-c3ccccc3)n1CCN2C(C)=O | -15.3%
NCC(CO)Cc1cccc(OC(F)(F)F)c1 (centres undefined) | -14.5%
COCCNc1ncnc2c1CCN(C(=O)CC1CCC(=O)N1)CC2 (centres undefined) | 73.2%
Cc1nc(C)n(C2CCCN(C(=O)CCn3ccnn3)C2)n1 (centres undefined) | -10.3%
CC(C)C[C@H](N)COc1cccc(F)c1Oc1cccc(Cl)c1 | 83.3%
CCc1ccc(C(=O)NC(C)c2ccc(S(C)(=O)=O)c(F)c2)o1 (centres undefined) | 6.33%
CCCn1cc(C(=O)N2CCOC(c3nc(-c4cccs4)no3)C2)cn1 (centres undefined) | 48.6%
Cc1cc(C(=O)Nc2cnn(CC(F)(F)F)c2)nc(N(C)C)n1 | 0.91%
COc1c(CNCCc2c[nH]c3cc(F)ccc23)c(C)nn1C | 70.2%
CCOC(=O)COc1cccc(NC(=O)C2COCCO2)c1 (centres undefined) | 8.24%
Cc1cc(CNCC2CNc3ccnn3C2)no1 (centres undefined) | 31%
CCOC(=O)N1CCC(Nc2cc(CC)nc3c(C)c(C)nn23)CC1 | -31.4%

Structure (SMILES) | INHIBITION
CSc1nnc(C2CCN(C(=O)N3CCCC3)CC2)n1C(C)C | 20.09%
COC[C@@H]1CC[C@H]2[C@H](CCN2C(=O)c2ccncc2F)O1 | 29%
Cc1cnc(C(=O)N2C[C@@H]3CC[C@H]2CN(Cc2cscn2)C3)[nH]1 | 42.1%
COc1cc(CN2CCC(O)(c3ccc(C)cn3)CC2)cc(Cl)c1OC | 51.3%
COCCCC1(CO)CCCN(Cc2nccs2)C1 (centres undefined) | 75.2%
Cn1cc(CC(=O)N2CCC(Nc3cccnn3)CC2)c2ccccc21 | 66.8%
O=S(=O)(c1c(F)cccc1F)N1CCCC1c1nnc2n1CCCCC2 (centres undefined) | -21.2%
NC(=O)Cn1cnc2nc3n(c2c1=O)CCC3 | -17%
Cc1nc(CN2C(=O)COC3(CCN(Cc4nccs4)CC3)C2C)cs1 (centres undefined) | 15.1%
Cc1cnc(N2CCc3c(CNc4ccnc(C)n4)cncc3C2)nc1 | 94.6%
Cc1ccc(CC2COCCN(S(C)(=O)=O)C2)nc1 (centres undefined) | -24.4%
O=C(NCCCn1nc2ccccn2c1=O)Nc1ccccc1Cl | 7.12%
O=C(c1ccccn1)N1C[C@H]2CC[C@@H](C1)N(C(=O)c1ccsc1)C2 | 20.6%
CN(C)[C@@H]1CN(Cc2ccc(O)cc2)C[C@H]1c1cn(C)c2ccccc12 | 40.9%
CC(=O)Nc1ccc(Oc2cc(C)nc(C3CCCNC3)c2)cc1 (centres undefined) | 14.355%
COCC(=O)NCC1(COc2cnccn2)C[C@@H](O)[C@@H](O)C1 (some centres undefined) | 7.31%
CN1CCCCC1CC(=O)Nc1ccc2ncn(C)c2c1 (centres undefined) | 9.41%
Cn1nccc1-c1ccc2nc(C3CCN(CC4CC4)CC3)nn2c1 | 38.2%
Cc1noc(C)c1CN(Cc1cccnc1)C1CN2CCC1CC2 (centres undefined) | 10.3%
CCCc1cc(N2CCCC2Cn2cc(C)cn2)n2ncnc2n1 (centres undefined) | -60.9%
CN(C(=O)c1ccc(S(=O)(=O)NC(C)(C)C)cc1)C1(C#N)CCC1 | 50.4%
Cc1nc(C)c(C(=O)N2CCCC(C(=O)c3nccn3C)C2)s1 (centres undefined) | 36.6%

Structure (SMILES) | INHIBITION
CCCc1noc(C[S+]([O-])CC(=O)NCc2ccccc2)n1 (centres undefined) | 23.2%
COc1ccc(CC2CN(C(=O)c3ocnc3C)CCO2)cc1 (centres undefined) | 46.4%
COc1ccc(Cl)cc1CC(=O)N1CCN(CCO)CC1 | 38.1%
CSCc1ccc(N(C)CC2CCCN(C(C)C)C2)nc1 (centres undefined) | -43.1%
Cc1cc(CN2CC[C@H]3C(=O)N(c4cccnc4)CCO[C@H]3C2)no1 | 53.2%
CCS(=O)(=O)N1CCN(CCn2cccn2)c2nc(C)ccc2C1 | 26.3%
c1ccc(CN2CCc3c(COCC4CC4)cncc3C2)nc1 | 23.5%
Cc1nc(C(C)C)sc1C(=O)N1CCN(C2CN3CCC2CC3)CC1 (centres undefined) | -6.91%
COc1cccc(CNC(C)c2ccc(-n3ccnc3)cc2)c1O (centres undefined) | 43.4%
CN(C)CC(=O)N1C[C@H]2CCC[C@@]2(COc2ccccn2)C1 | 52.9%
CN(Cc1ccco1)C[C@H]1OC[C@@H]2CN(c3ncc(F)cn3)CC[C@@H]21 | 58.3%
CC(Cn1cccn1)NCCCc1nc(-c2cccs2)no1 (centres undefined) | 10%
CCC(=O)N1CCN(c2nc(C)nc3c(C)nn(C)c23)CC1 | 27.5%
Cc1ccc2c(c1)N(C(=O)c1cc[nH]c(=O)c1)CC(C)O2 (centres undefined) | 19.3%
CN(C(=O)c1ccc2c(c1)nc(N1CC[C@H](O)C1)n2C)C1CCSCC1 | -1.04%
CC(C)Cc1noc(CN2CCC(NC(=O)c3cccs3)CC2)n1 | 53.5%
CCCC(=O)N1CCC(c2cc3n(n2)[C@@H](C(F)(F)F)C[C@@H](C)N3)CC1 | 36.4%
CC(O)CN1CCN(CCOCC(F)(F)F)CC1 (centres undefined) | -21.2%
Cc1cc(CN2CCN(CC(O)c3ccc(C)c(C)c3)CC2)no1 (centres undefined) | 62.6%
Cn1cc(CCC(=O)NCc2ccccc2OC(C)(C)C)cn1 | -1.3%
